In PubChem BioAssay (NCI) one finds growth data, which are given here for seven compounds.

The panel holds about 83,000 compounds, 20% with a hit somewhere; the sample as a whole holds those more often.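 The test compound was applied at a single concentration to cells in 96-well plates for 48 hours, and percent growth was recorded.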 Values without a mark were called inactive. Active and inactive are the calls of the source. The calls were made as follows: active = growth percent below 10; inactive = the rest.

What all share (test): NCI-60 one-dose screen, 48 h (100 = growth as untreated, 0 = no growth, -100 = all killed)
Holding throughout (conditions): 10 µM unless noted

Test [1] deals with NCI-H23 lung.
Test [2] has as its system NCI-H226 lung.
Test [3] deals with NCI-H322M lung.
In test [4] the test system is HOP-62 NSCLC.
For test [5], the system named is NCI-H460 lung.
For test [6], the system named is HOP-92 NSCLC.
In test [7] the test system is NCI-H522 lung.
Test [8] deals with A549/ATCC NSCLC.
The test system of test [9] is 786-0 renal.
Test [10] deals with COLO 205 colon.
For test [11], the system named is DU-145 prostate.
In test [12] the test system is K-562 leukemia.
Test [13] has as its system MALME-3M melanoma.
Test [14] concerns MDA-MB-231 breast.
Test [15] has as its system RXF 393 renal.
The subject of test [16] is SF-268 CNS.
Test [17] concerns SF-295 CNS.
Test [18] has as its system SF-539 CNS.
Test [19] deals with UACC-257 melanoma.
The subject of test [20] is M14 melanoma.

With `CC12CCC(/C(=C/NNc3ccc([N+](=O)[O-])cc3[N+](=O)[O-])C1=O)C2(C)C` (stereo not given), the growth is 78.1% in test [1]; 87.1% in [2]; 83.6% in test [3]; 100% in test [4]; 45.1% in test [5]; 79.7% in [6]. Further, the growth in [7] is 36.2%; in [8], 77.9%; in test [9] it was 96.4%; in test [10], 91.4%; in test [11] it was 4.67% (active); in test [12] it was 77.9%. Moreover, the growth is 128% in test [13]; 66.1% in test [14]; 64.6% in [15]; 77.8% in test [16]; 85.2% in test [17]; 102% in test [18]. Also, the growth is 64.4% in test [19] and 65.5% in test [20].

Take `CCOC(=O)NN1CC(O)=C(c2nc(-c3ccc(Br)cc3)cs2)C1=N`: the growth in [1] was 101%; in test [2], 105%; in test [3], 112%; in test [4] it was 106%; in test [5] it was 111%; in [6] it was 97.3%. For the same compound, the growth in [7] was 92.1%; in [8] it was 88.1%; in test [9] it was 111%; in test [10] it was 112%; in test [11] it was 105%; in test [12] it was 78.4%. Further, the growth in [13] is 112%; in [14], 104%; in test [15], 82.9%; in test [16], 108%; in test [17], 90.9%; in test [18], 96.7%. Further, the values for the growth in [19] and in [20] were 96.4% and 156%, respectively.

As to `CCNC(=O)Oc1ccc(/C(=C(/C)Cc2ccc(OC)cc2)c2ccc(OCCN3CCCC3)cc2)cc1`, the growth in test [1] was 86.6%; in [2] it was 90.1%; in [3], 89%; in [4] it was 93%; in [5], 55.9%; in test [6] it was 61.8%. Also, the growth in test [7] was 78.9%; in test [8] it was 66.4%; in test [9] it was 68%; in test [10] it was 33.4%; in test [11], 87.1%; in test [12] it was 2.41% (active). For the same compound, the growth in test [13] was 80.6%; in test [14], 79.8%; in [15] it was 76.3%; in [16], 78.2%; in [17], 79.3%; in test [18], 76.8%. Also, the growth was 105% in [19] and 2.05% (active) in [20].

Turning to `COc1ncc2cc1NS(=O)(=O)c1cccc(c1)C(=O)NCC1=CC=C(S1)c1ncnc3c1SC2=C3C`, the growth in test [1] was 10.6%; in test [2], -30.4% (active); in test [3] it was -65.4% (active); in test [4] it was 4.4% (active); in test [5] it was 2.61% (active); in test [6] it was -17.5% (active). The growth in test [7] is 4.2% (active); in [8] it was 1.4% (active); in test [9] it was -23.8% (active); in [10] it was -35.5% (active); in test [11], 9.14% (active); in [12], 4.66% (active). In addition, the growth in test [13] was -39.2% (active); in [14], 10.9%; in [15], -62.8% (active); in [16] it was 0.0661% (active); in [17], -21.6% (active); in test [18] it was -55.3% (active). Further, the growth in [19] was -1.33% (active); in [20] it was -43.9% (active).

With `CCCNc1nc2ccccc2c2c(=O)c3cccc(Cl)c3sc12`, the growth in [1] was 74.1%; in [2], 84.9%; in test [3], 89.6%; in [4], 88.3%; in test [5], 78.7%; in [6], 89.5%. In addition, the growth is 82.3% in test [7]; 94% in [8]; 110% in test [9]; 94.7% in test [10]; 98.2% in test [11]; 86% in [12]. In addition, the growth is 81.9% in [13]; 105% in [14]; 98.5% in test [15]; 101% in [16]; 98.8% in test [17]; 110% in [18]. Moreover, the growth in test [19] was 107%; in test [20] it was 101%.

For `O=C(Cn1cc(CN2C(=O)c3ccccc3S2(=O)=O)nn1)Nc1cccc(Cl)c1`, the growth was 97.1% in test [1]; 117% in test [2]; 99% in test [3]; 125% in test [4]; 111% in test [5]; 105% in test [6]. The growth in [7] was 93.9%; in test [8], 111%; in test [9] it was 115%; in [10] it was 114%; in test [11], 109%; in test [12], 103%. The growth is 99.6% in test [13]; 115% in test [14]; 106% in test [15]; 99.4% in test [16]; 115% in test [17]; 110% in test [18]. Further, the figures for the growth in test [19] and in [20] were 113% and 100%, respectively.

Regarding `CN1CCN(c2ccc3c(c2)nc(NNC(=O)c2cnccn2)c2cccn23)CC1`, the growth is 34.1% in test [1]; 38% in test [2]; 21.5% in [3]; 25.1% in [4]; 9.73% (active) in test [5]; 65.5% in test [6]. Further, the growth is 15.7% in test [7]; 21.9% in [8]; 17.6% in [9]; 3.54% (active) in test [10]; 27.3% in [11]; 14.5% in test [12]. In addition, the growth in [13] was 36.9%; in test [14] it was 34.1%; in test [15], 48.6%; in test [16] it was 25.9%; in [17] it was 10.4%; in test [18] it was 15.2%. In addition, the growth is 46.6% in test [19] and 18.2% in test [20].
